Experimental data: PubChem BioAssay (NCATS)
Records with an inconclusive call do not appear. Active and inactive are the calls of the source. The call rests on the fitted dose curve; in most records, active means well fitted cell-killing curve with a large enough effect; inconclusive means small, poorly fitted or top-dose-only effect, or effect the other way; inactive means flat fitted curve, though single readings scatter.

How the values were obtained:
Test in all cases: Primary qHTS to identify gynecologic anti-cancer compounds using libraries of approved drugs and bioactive compounds (AID 1345084); further: nearly all actives have a fitted effect of over 55% in size
C33A = settings: Gynecologic cancer cell panel viability, ATPlite luminescence, 48 h; series mostly up to 57.5 µM
Outline: (§1)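 ATP-based viability (ATPlite), 1,000 cells/well, 16 h pre-incubation, 48 h compound at 37 C, 5% CO2, 15 min RT before read.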

CAOV3 = settings: Gynecologic cancer cell panel viability, ATPlite luminescence, 48 h; series mostly up to 57.5 µM
Outline: as §1

CASKI = settings: Gynecologic cancer cell panel viability, ATPlite luminescence, 48 h; series mostly up to 57.5 µM
Outline: as §1

Es-2 = settings: Gynecologic cancer cell panel viability, ATPlite luminescence, 48 h; series mostly up to 57.5 µM
Outline: as §1

HeLa = settings: Gynecologic cancer cell panel viability, ATPlite luminescence, 48 h; series mostly up to 57.5 µM
Outline: as §1

Hek293T = settings: Gynecologic cancer cell panel viability, ATPlite luminescence, 48 h, control line for the selectivity index; series mostly up to 57.5 µM
Outline: as §1

JEG-3 = settings: Gynecologic cancer cell panel viability, ATPlite luminescence, 48 h; series mostly up to 57.5 µM
Outline: as §1

OV90 = settings: Gynecologic cancer cell panel viability, ATPlite luminescence, 48 h; series mostly up to 57.5 µM
Outline: as §1

PA-1 = settings: Gynecologic cancer cell panel viability, ATPlite luminescence, 48 h; series mostly up to 57.5 µM
Outline: as §1

SKOV3 = settings: Gynecologic cancer cell panel viability, ATPlite luminescence, 48 h; series mostly up to 57.5 µM
Outline: as §1

Tov-21-G = settings: Gynecologic cancer cell panel viability, ATPlite luminescence, 48 h; series mostly up to 57.5 µM
Outline: as §1

Tov112D = settings: Gynecologic cancer cell panel viability, ATPlite luminescence, 48 h; series mostly up to 57.5 µM
Outline: as §1

Measured: Potency

CC(=O)OC[C@]12[C@H](OC(C)=O)C(=O)[C@@H]3[C@@H](OC(C)=O)[C@@]14O[C@@]3(C)COC(=O)c1cccnc1[C@@H](C)[C@H](C)C(=O)O[C@@H]([C@H](OC(C)=O)[C@@H]2OC(C)=O)[C@]4(C)O
inactive: C33A | CAOV3 | CASKI | Es-2 | HeLa | Hek293T | JEG-3 | OV90 | PA-1 | SKOV3 | Tov-21-G | Tov112D

C=C1C[C@]23C[C@H]1CC[C@H]2[C@]1(C)CCC[C@@]2(CO)C(=O)O[C@H]([C@H]21)[C@@H]3O
inactive: C33A | CAOV3 | CASKI | Es-2 | HeLa | Hek293T | JEG-3 | OV90 | PA-1 | SKOV3 | Tov-21-G | Tov112D

CC1=CC(=O)CC(C)(C)C1(O)CCC(C)O (stereo unspecified)
inactive: C33A | CAOV3 | CASKI | Es-2 | HeLa | Hek293T | JEG-3 | OV90 | PA-1 | SKOV3 | Tov-21-G | Tov112D

CC1=C2CC3OC3(C)CCC3OC3(C)CC2OC1=O (stereo unspecified)
inactive: C33A | CAOV3 | CASKI | Es-2 | HeLa | Hek293T | JEG-3 | OV90 | PA-1 | SKOV3 | Tov-21-G | Tov112D

CC1CCC2C(C)(C)C(O)CCC2(C)C12Cc1c(O)cc3c(c1O2)CN(C(CCC(N)=O)C(=O)O)C3=O (stereo unspecified)
inactive: C33A | CAOV3 | CASKI | Es-2 | HeLa | Hek293T | JEG-3 | OV90 | PA-1 | SKOV3 | Tov-21-G | Tov112D

CO[C@@H]1COCC[C@@H]1N[C@@H]1CC[C@@](C(=O)N2CCc3ncc(C(F)(F)F)cc3C2)(C(C)C)C1
inactive: C33A | CAOV3 | CASKI | Es-2 | HeLa | Hek293T | JEG-3 | OV90 | PA-1 | SKOV3 | Tov-21-G | Tov112D

O=C(NCC(=O)N1CC[C@H](NC2CCC(O)(c3ccc(-c4ncccn4)cn3)CC2)C1)c1cccc(C(F)(F)F)c1 (stereo partly specified)
inactive: C33A | CAOV3 | CASKI | Es-2 | HeLa | Hek293T | JEG-3 | OV90 | PA-1 | SKOV3 | Tov-21-G | Tov112D

N#Cc1ccnc(N2C(=O)CC[C@H]2C(=O)N(c2cncc(F)c2)[C@H](C(=O)NC2CC(F)(F)C2)c2ccccc2Cl)c1
inactive: C33A | CAOV3 | CASKI | Es-2 | HeLa | Hek293T | JEG-3 | OV90 | PA-1 | SKOV3 | Tov-21-G | Tov112D

O=C(COc1ccc(Cl)cc1)NC1CCC(NC(=O)COc2ccc(Cl)cc2)CC1 (stereo unspecified)
inactive: C33A | CAOV3 | CASKI | Es-2 | HeLa | Hek293T | JEG-3 | OV90 | PA-1 | SKOV3 | Tov-21-G | Tov112D

CC(C)(O)c1ccc2c(c1)C(=O)CC1[C@](C)(CO)CCC[C@]21C (stereo partly specified)
inactive: C33A | CAOV3 | CASKI | Es-2 | HeLa | Hek293T | JEG-3 | OV90 | PA-1 | SKOV3 | Tov-21-G | Tov112D

CC1=C(CC(=O)O)c2cc(F)ccc2C1=Cc1ccc(S(C)(=O)=O)cc1
inactive: C33A | CAOV3 | CASKI | Es-2 | HeLa | Hek293T | JEG-3 | OV90 | PA-1 | SKOV3 | Tov-21-G | Tov112D

O=c1c2cccnc2n(-c2cccc([N+](=O)[O-])c2)c(=O)n1Cc1ccncc1
inactive: C33A | CAOV3 | CASKI | Es-2 | HeLa | Hek293T | JEG-3 | OV90 | PA-1 | SKOV3 | Tov-21-G | Tov112D

O=C1CC(c2ccc([N+](=O)[O-])cc2)=NN1c1ccccc1
inactive: C33A | CAOV3 | CASKI | Es-2 | HeLa | Hek293T | JEG-3 | OV90 | PA-1 | SKOV3 | Tov-21-G | Tov112D
